# Mcl1 Noxa PPI: Mcl-1/Noxa binding inhibitors, primary screen, biochemical, TR-FRET, 1536-well; TR-FRET Mcl-1/Noxa peptide binding, 2 h; inhibition, % at 21.7 µM; actives 1.5% (n = 220,000); AID 1022, 2008;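 active = compounds that cut the protein-peptide binding signal by more than 50% relative to plate controls in a single-dose test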;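 note: His-tagged Mcl-1 with rhodamine Noxa BH3 peptide and terbium anti-His antibody; 0% = Mcl-1 plus Noxa peptide wells and 100% = peptide-only wells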
# Target sequence (Q07820 whole entry, looked up): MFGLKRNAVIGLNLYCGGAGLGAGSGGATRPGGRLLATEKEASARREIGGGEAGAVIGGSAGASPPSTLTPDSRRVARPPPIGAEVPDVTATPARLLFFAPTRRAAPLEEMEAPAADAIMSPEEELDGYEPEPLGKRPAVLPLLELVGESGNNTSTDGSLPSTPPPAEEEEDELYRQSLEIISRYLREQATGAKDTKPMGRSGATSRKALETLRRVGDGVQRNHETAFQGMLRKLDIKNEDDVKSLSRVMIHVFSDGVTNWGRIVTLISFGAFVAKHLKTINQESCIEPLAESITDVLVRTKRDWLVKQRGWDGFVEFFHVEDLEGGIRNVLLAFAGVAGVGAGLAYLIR
# Arbovirus anti: antivirals against arbovirus infection, primary screen, cell-based, full library, 10K replicate subset; AID 1251, 2008; arbovirus infection cell-based antiviral screen; inhibition, % at 10 µM; actives 0.37% (n = 200,000); in the data active = inhibition above about 30%
# Mcl1 Bid PPI: Mcl-1/Bid binding inhibitors, primary screen, biochemical, TR-FRET, 1536-well; AID 1021, 2008; Induced myeloid leukemia cell differentiation protein Mcl-1 (Homo sapiens), Q07820; inhibition, % at 21.7 µM; actives 0.97% (n = 220,000); TR-FRET Mcl-1/Bid-Dy647 peptide binding;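 active = compounds that cut the binding signal by more than half at the single screening dose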;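 note: His-tagged Mcl-1 with europium anti-His antibody binding Bid BH3 peptide; 0% = Mcl-1 plus peptide wells and 100% = peptide-only wells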
# Bim-Mcl-1: inhibitors of Bim peptide binding to Mcl-1, primary screen, biochemical, bead-based flow cytometry, multiplex | Induced myeloid leukemia cell differentiation protein Mcl-1 (Homo sapiens), Q07820 | Bim peptide-Mcl-1 binding | inhibition, % at 10 µM | actives 0.1% (n = 190,000) | AID 1009, 2008; in the data active = inhibition above about 40%;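 note: 0% = no compound tracer wells and 100% = peptide blocker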
# 14-3-3 Bad PPI: inhibitors of 14-3-3 zeta/Bad binding, primary screen, biochemical, TR-FRET, bovine 14-3-3 zeta | actives 0.71% (n = 220,000) | TR-FRET 14-3-3zeta/Dy647-pBad peptide displacement, 1 h | AID 781, 2007 | inhibition, % at 21.7 µM;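 active = inhibition above about 70%, limit read from the data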;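 note: 0% = full 14-3-3 plus peptide FRET controls and 100% = background without 14-3-3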
# Target sequence (P63103 whole entry, looked up): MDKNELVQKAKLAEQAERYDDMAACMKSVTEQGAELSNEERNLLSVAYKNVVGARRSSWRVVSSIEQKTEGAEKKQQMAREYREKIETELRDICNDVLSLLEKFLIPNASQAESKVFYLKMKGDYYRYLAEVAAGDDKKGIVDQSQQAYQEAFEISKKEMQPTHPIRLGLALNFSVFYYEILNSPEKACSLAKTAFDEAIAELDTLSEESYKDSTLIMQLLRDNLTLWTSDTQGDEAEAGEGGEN
# * = called active by the depositor; x = not tested or not shown; [ ] = remark or other dose. The list is not random: actives were taken first. Their share in the collection is about 3%.
SMILES,Mcl1 Noxa PPI,Arbovirus anti,Mcl1 Bid PPI,Bim-Mcl-1,14-3-3 Bad PPI
Cc1sc(NC(=O)c2cc(-c3ccc(Cl)cc3)nc3ccccc23)c(C(N)=O)c1C,76.7*,-6.3,76.9*,1.0,79.5*
O=C(N=Nc1c(O)[nH]c2ccc(Cl)cc12)c1cc(-c2cccs2)nc2ccccc12,59.7*,-10.3,85.1*,-1.0,88.3*[fluorescence artefact?]
O=c1/c(=C/c2ccc(O)cc2)sc2n1CCCN=2,-5.4,46.8*,-30.8,-6.0,4.8
O=C(CCCN1C(=O)c2ccccc2C1=O)Nc1ccccc1,-16.7,x,78.2*,x,3.0
CCC(C)NCCCOc1c(C)cc(C)cc1Br (centres undefined),118.9*,-15.4,26.0,0.0,4.5
O=C(/C=C/c1ccc2c(c1)OCO2)Nc1ccc(Cl)cn1,17.4,-33.3,63.2*,-2.0,26.9
O=C(NCCNC1CCN(Cc2ccccc2)CC1)c1cccs1,6.7,-7.7,7.8,-1.0,70.7*
Cc1[nH]c2ccccc2c1C(=O)C(=O)N1CC=C(c2ccccc2)CC1,6.6,-2.3,2.9,-8.0,-7.3
Cc1cc(C)nc(N2CCC(C(=O)NNC(=O)c3ccc(Cl)cc3)CC2)n1,-18.4,x,-50.9,x,-1.3
NNC(=O)c1cccc(COc2cccc(Br)c2)c1,-16.5,-32.9,-11.7,-1.0,-2.8
CCc1cc(C(N)=S)ccn1,53.1*,0.6,-8.3,-1.0,3.0
O=C(O)C1OC(Oc2c(-c3ccc(O)c(O)c3)oc3cc(O)cc(O)c3c2=O)C(O)C(O)C1O (centres undefined),52.8*,2.3,2.5,0.0,-2.9
CC(C)CCNC(=O)c1nnc(Cc2ccc(Cl)cc2)o1,11.6,5.9,-0.7,1.0,-0.8
Cc1ccc(-c2nc(N/N=C/c3ccncc3)c3ccccc3n2)cc1,47.6,-24.1,66.0*,0.0,23.4
CC(/C=N/n1c(-c2ccc(Cl)cc2)n[nH]c1=S)=C\c1ccco1,63.6*,-1.3,24.0,-3.0,0.0
Cc1nc(C)c(C(=O)Nc2ncc([N+](=O)[O-])s2)o1,69.2*,2.9,-21.6,0.0,22.2
O=C1Cc2ccccc2C(c2ccccc2)N1 (centres undefined),-12.1,3.7,-12.9,0.0,79.2*
Cc1ccc(CNCC(=O)Nc2cccc(S(=O)(=O)NC3=NCCCCC3)c2)cc1,37.8,5.3,6.7,-2.0,10.8
Cc1nnc(NC(=O)CSc2ccc(-c3ccco3)nn2)s1,56.3*,24.9,-55.7,4.0,-0.3
Cc1[nH]c2ccccc2c1C(=O)C(=O)N1CCN(C(=O)c2ccco2)CC1,1.1,19.9,-27.1,-1.0,-7.7
CCOC(=O)c1c(C)oc2c1c(C(c1cccnc1)N1CCCCC1)c(O)c1ccccc12 (centres undefined),98.4*,-46.1,59.7*,0.0,18.6
Cc1cnn(Cc2cccnc2)c1N,4.5,x,-153.5,x,-1.5
Cc1ccc(NC(=O)CN2C(=O)S/C(=C/c3ccc(-c4cc(C(=O)O)ccc4C)o3)C2=O)cc1C,84.3*,-34.8,93.5*,4.0,76.5*[fluorescence artefact?]
CC(C)(CO)NCC(O)Cn1cc(C=O)c2ccccc21 (centres undefined),16.3,16.4,-14.4,-1.0,100.1*
C/C(=N\NC(=O)c1ccccc1)c1ccc(C)c([N+](=O)[O-])c1,12.5,-7.8,-8.6,-6.0,6.4
SMILES,Mcl1 Noxa PPI,Arbovirus anti,Mcl1 Bid PPI,Bim-Mcl-1,14-3-3 Bad PPI
C=CCN1C(=O)/C(=C/c2ccc(OC(C)=O)c(OCC)c2[N+](=O)[O-])SC1=S,13.6,-5.6,-48.9,3.0,1.0
O=C(O)CCN1C(=O)/C(=C/c2cn(-c3ccccc3)nc2-c2cccs2)SC1=S,88.0*,-12.1,83.6*,-2.0,75.6*
O=C(CSc1cccc[n+]1[O-])Nc1cc2c(cc1Cl)C(=O)c1ccccc1C2=O,84.8*,-14.6,80.6*,0.0,99.0*[fluorescence artefact?]
CCS(=O)(=O)N1CCN(CC2CC3C=CC2C3)CC1 (centres undefined),33.8,2.4,28.3,-1.0,53.4
CC(C)CN1CCC(C(=O)N2CCN(c3ccccc3F)CC2)CC1,28.9,-3.5,-5.2,-5.0,37.6
COc1ccc(-c2cc(C(F)(F)F)nc(SCC(=O)N3CCOCC3)n2)cc1OC,3.4,1.1,-4.1,0.0,-8.4
CCN(CC)c1ccc(NC(=O)Cn2c(C(C)NC(=O)c3ccc(C)cc3)nc3ccccc32)cc1 (centres undefined),32.4,-1.9,89.7*,4.0,94.7*
Cc1ccc(S(=O)(=O)N2CCC(C(=O)Nc3nnc(C45CC6CC(CC(C6)C4)C5)s3)CC2)cc1,16.5,3.5,2.5,0.0,-4.7
Cc1[nH]c(=O)[nH]c(=O)c1S(=O)(=O)NCCc1ccc(S(N)(=O)=O)cc1,58.1*,6.3,-13.9,0.0,-11.7
CC(=O)n1cc(C(C[N+](=O)[O-])SCCN)c2ccccc21 (centres undefined),52.8*,-5.0,53.2*,-8.0,41.9
CCN(CC)S(=O)(=O)c1ccc(C)c(NC(=S)N2CCN(Cc3ccc4c(c3)OCO4)CC2)c1,26.1,22.5,-18.1,1.0,-15.2
O=C(O)CCCCCN1C(=O)/C(=C\c2cn(-c3ccccc3)nc2-c2cccs2)SC1=S,98.6*,x,89.3*,x,63.8
COc1ccccc1NS(=O)(=O)c1ccc(N/N=C/c2ccccc2OCC(=O)O)c([N+](=O)[O-])c1,23.8,8.9,-0.2,-3.0,-11.6
CC(C)(C)NC(=S)NCC1CC1,3.2,x,-21.6,x,-7.0
O=C(O)CCNC1CCCCC1,16.7,x,-10.3,x,-6.2
NC(=O)CC(NC(=O)Cc1ccc(Cl)cc1)c1ccc(NC2CCCC2)c([N+](=O)[O-])c1 (centres undefined),-10.0,x,-20.2,x,1.4
CCOC(=O)C(C(=O)OCC)C(Nc1cccc(Br)c1)c1ccccc1 (centres undefined),6.1,-17.9,-14.8,0.0,-3.0
CNC(=O)C12N=CNN=C1N(C)C(=O)N2C (centres undefined),4.3,0.0,1.2,0.0,-18.5
CC(C)N(C(=O)c1sc2cc([N+](=O)[O-])ccc2c1Cl)C(C)C,7.7,-0.9,97.1*,-2.0,-7.5
CCOC(=O)c1sc2nc(C)nc(SCC(=O)N(C)C3CCS(=O)(=O)C3)c2c1C (centres undefined),9.4,19.6,-29.9,-4.0,1.7
Nc1cc(=O)nc(SCC(=O)Nc2cccc3ccccc23)n1CCc1ccccc1,6.9,-4.5,-16.5,0.0,-15.1
c1ccc(Nc2cccc3c(Nc4ccccc4)cccc23)cc1,50.5*,x,5.5,x,5.7
CCN(CC)c1nc2c3c(nc4c(c3c1C#N)CC(=O)N4c1ccc(Cl)cc1)NC(C)=N2,82.5*,0.1,27.1,2.0,-10.8
CCOC(=O)CC(N)c1cccc([N+](=O)[O-])c1 (centres undefined),0.4,7.8,-1.4,-2.0,6.2
COc1ccc(/C=N/Nc2nc(-c3cccnc3)nc3ccccc23)cc1OC,50.1,x,-22.4,x,-0.5
